This passage reports binding signal results from PMC7862700, “An all-to-all approach to the identification of sequence-specific readers for epigenetic DNA modifications on cytosine”.

Test in all cases: DAPPL (digital affinity profiling via proximity ligation, sequencing); 10 mM Tris-HCl pH 7.5, 50 mM NaCl, 1 mM DTT, 4% glycerol, room temperature, 30 min; GST-TFs on glutathione beads, 16-mer random dsDNA library, 0.1% formaldehyde crosslink after washing; high values mean tight binding
The target in one experiment is T1, FLI1 (Homo sapiens, UniProt Q01543 1-452).
T1 sequence: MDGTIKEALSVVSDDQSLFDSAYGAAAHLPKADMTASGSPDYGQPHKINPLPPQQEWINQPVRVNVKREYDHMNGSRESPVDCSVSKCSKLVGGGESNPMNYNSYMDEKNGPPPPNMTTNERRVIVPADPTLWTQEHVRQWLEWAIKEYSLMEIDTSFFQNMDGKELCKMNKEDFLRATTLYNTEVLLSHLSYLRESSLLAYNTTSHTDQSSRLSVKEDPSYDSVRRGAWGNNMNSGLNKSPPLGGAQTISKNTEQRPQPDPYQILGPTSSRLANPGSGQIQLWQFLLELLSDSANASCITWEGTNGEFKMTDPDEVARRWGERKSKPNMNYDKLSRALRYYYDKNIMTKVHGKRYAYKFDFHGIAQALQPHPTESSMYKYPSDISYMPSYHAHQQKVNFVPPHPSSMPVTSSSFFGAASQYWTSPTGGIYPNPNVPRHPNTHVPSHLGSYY
The note with it: protein: recombinant; tags: N-terminal GST; dsDNA, one strand shown. In outline: (§1)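 Binding signal is given per hexamer as its read frequency for a factor divided by its frequency in the tag-only sample. GST-fused human transcription factors were expressed in yeast, captured on glutathione beads, barcoded with DNA and pooled with that sample, then incubated with 200 nmole of a 16-mer random double-stranded DNA library in Tris/NaCl/DTT/glycerol buffer for 30 min at room temperature. The pools were then washed, crosslinked, proximity-ligated, amplified by PCR and sequenced on an Illumina NextSeq500.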

The next experiment has as its target T2, ELK1 (Homo sapiens, UniProt P19419 1-428).
T2 sequence: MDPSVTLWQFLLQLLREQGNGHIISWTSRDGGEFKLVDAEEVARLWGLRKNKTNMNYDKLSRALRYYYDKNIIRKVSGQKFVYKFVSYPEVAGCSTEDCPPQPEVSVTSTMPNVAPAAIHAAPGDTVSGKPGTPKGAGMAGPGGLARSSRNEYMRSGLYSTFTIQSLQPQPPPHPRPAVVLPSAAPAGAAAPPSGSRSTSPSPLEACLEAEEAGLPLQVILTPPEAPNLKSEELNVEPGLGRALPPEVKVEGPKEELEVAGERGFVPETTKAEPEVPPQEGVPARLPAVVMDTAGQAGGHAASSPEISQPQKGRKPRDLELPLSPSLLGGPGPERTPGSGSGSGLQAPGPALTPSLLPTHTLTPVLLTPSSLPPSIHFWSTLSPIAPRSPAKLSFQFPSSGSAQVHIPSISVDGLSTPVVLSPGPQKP
The note with it: protein: recombinant; tags: N-terminal GST; dsDNA, one strand shown. In outline: as §1

For the next experiment, the target named is T3, GABPA (Homo sapiens, UniProt Q06546 1-454).
T3 sequence: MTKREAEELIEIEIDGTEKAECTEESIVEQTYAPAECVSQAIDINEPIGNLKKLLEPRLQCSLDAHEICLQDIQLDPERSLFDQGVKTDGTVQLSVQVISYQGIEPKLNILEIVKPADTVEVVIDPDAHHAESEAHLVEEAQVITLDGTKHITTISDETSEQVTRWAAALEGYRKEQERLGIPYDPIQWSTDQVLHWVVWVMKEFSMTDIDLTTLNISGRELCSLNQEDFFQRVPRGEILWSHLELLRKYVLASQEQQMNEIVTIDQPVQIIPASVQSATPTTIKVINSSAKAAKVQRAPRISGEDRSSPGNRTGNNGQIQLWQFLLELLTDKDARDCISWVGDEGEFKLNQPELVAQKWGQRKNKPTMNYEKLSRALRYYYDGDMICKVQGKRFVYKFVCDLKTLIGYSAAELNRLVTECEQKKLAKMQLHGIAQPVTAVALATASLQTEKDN
The note with it: protein: recombinant; tags: N-terminal GST; dsDNA, one strand shown. In outline: as §1

Another experiment addresses T4, ERG (Homo sapiens, UniProt P11308 1-479).
T4 sequence: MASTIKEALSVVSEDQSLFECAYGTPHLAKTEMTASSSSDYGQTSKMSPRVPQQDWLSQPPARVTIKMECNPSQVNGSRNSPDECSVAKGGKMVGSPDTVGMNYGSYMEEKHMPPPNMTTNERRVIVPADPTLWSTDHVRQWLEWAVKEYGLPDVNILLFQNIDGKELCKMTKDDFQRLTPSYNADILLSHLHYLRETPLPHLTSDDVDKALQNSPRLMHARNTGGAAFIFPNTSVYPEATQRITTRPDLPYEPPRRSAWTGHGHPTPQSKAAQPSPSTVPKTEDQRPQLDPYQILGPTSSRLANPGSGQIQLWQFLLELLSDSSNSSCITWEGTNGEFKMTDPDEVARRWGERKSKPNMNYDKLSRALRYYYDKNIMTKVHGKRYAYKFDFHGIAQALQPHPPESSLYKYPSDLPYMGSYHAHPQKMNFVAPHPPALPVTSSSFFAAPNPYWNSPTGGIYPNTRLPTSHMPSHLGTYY
The note with it: protein: recombinant; tags: N-terminal GST; dsDNA, one strand shown. The method in brief:
as §1

Another experiment has as its target ELF1 (Homo sapiens, UniProt P32519 1-619). The note with it: protein: recombinant; tags: N-terminal GST; dsDNA, one strand shown. In outline:
as §1

Another experiment addresses T5, EHF (Homo sapiens, UniProt Q9NZC4 1-300).
T5 sequence: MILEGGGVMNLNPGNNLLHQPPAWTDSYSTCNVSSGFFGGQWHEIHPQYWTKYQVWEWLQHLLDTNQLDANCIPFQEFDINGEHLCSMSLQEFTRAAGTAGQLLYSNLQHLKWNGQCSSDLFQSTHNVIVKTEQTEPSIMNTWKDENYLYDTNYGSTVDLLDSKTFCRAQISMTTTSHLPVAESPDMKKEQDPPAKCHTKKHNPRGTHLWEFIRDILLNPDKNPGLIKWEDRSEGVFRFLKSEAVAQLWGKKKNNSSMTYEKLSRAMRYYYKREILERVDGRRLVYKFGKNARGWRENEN
The note with it: protein: recombinant; tags: N-terminal GST; dsDNA, one strand shown. The method in brief: as §1

The next experiment has as its target SPI1 (Homo sapiens, UniProt P17947 1-270). The note with it: protein: recombinant; tags: N-terminal GST; dsDNA, one strand shown. The method in brief: as §1
In a further experiment the target is SPIB (Homo sapiens, UniProt Q01892 1-262). The note with it: protein: recombinant; tags: N-terminal GST; dsDNA, one strand shown. In outline:
as §1

The next experiment concerns the target T6, ELK3 (Homo sapiens, UniProt P41970 1-407).
T6 sequence: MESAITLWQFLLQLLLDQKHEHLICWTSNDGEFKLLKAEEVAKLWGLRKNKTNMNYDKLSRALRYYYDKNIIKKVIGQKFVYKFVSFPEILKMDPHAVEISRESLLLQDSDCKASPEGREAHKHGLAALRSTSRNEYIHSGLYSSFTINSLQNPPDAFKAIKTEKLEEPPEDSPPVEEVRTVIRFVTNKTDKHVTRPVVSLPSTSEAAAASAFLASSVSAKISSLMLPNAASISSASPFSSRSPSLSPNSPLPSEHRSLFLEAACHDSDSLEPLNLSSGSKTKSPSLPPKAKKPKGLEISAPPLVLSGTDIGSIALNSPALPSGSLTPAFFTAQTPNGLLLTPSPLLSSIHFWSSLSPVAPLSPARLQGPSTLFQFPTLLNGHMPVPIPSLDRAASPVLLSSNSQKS
The note with it: protein: recombinant; tags: N-terminal GST; dsDNA, one strand shown. In outline:
as §1

A further experiment addresses T7, FEV (Homo sapiens, UniProt Q99581 1-238).
T7 sequence: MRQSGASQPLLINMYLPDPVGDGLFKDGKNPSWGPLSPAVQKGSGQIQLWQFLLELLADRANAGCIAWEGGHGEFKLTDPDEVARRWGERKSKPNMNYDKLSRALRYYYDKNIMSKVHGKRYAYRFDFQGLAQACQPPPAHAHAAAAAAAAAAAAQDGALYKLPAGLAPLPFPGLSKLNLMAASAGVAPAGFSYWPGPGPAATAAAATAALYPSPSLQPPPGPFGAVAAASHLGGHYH
The note with it: protein: recombinant; tags: N-terminal GST; dsDNA, one strand shown. The method in brief:
as §1

The target in another experiment is ETV5 (Homo sapiens, UniProt P41161 1-510). The note with it: protein: recombinant; tags: N-terminal GST; dsDNA, one strand shown. The method in brief: as §1
For the next experiment, the target named is HSF1 (Homo sapiens, UniProt Q00613 1-529). The note with it: protein: recombinant; tags: N-terminal GST; chain copies: 3; dsDNA, one strand shown. In outline:
as §1

For another experiment, the target named is T8, SPIC (Homo sapiens, UniProt Q8N5J4 1-248).
T8 sequence: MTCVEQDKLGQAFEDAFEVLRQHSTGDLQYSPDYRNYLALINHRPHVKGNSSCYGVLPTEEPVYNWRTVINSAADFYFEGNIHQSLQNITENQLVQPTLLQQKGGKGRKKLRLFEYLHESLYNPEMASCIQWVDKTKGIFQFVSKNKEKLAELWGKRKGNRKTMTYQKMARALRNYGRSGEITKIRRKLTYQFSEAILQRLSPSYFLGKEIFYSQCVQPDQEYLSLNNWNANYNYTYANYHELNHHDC
The note with it: protein: recombinant; tags: N-terminal GST; dsDNA, one strand shown. The method in brief: as §1

Another experiment deals with ELF4 (Homo sapiens, UniProt Q99607 1-663). The note with it: protein: recombinant; tags: N-terminal GST; dsDNA, one strand shown. The method in brief:
as §1

In another experiment the target is T9, ELK4 (Homo sapiens, UniProt P28324-2 1-405).
T9 sequence: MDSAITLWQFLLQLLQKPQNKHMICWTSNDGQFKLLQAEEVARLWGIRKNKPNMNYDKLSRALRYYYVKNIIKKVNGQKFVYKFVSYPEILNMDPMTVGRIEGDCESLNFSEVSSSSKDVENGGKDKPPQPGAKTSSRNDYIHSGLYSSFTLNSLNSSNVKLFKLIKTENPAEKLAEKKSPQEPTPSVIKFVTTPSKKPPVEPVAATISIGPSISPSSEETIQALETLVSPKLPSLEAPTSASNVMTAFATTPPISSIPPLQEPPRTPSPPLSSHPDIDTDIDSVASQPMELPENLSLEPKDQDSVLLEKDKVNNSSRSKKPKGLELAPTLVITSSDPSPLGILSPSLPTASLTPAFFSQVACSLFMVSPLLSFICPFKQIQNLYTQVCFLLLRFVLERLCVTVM
The note with it: protein: recombinant; tags: N-terminal GST; dsDNA, one strand shown. In outline: as §1

Another experiment concerns the target T10, ETV2 (Homo sapiens, UniProt O00321 1-342).
T10 sequence: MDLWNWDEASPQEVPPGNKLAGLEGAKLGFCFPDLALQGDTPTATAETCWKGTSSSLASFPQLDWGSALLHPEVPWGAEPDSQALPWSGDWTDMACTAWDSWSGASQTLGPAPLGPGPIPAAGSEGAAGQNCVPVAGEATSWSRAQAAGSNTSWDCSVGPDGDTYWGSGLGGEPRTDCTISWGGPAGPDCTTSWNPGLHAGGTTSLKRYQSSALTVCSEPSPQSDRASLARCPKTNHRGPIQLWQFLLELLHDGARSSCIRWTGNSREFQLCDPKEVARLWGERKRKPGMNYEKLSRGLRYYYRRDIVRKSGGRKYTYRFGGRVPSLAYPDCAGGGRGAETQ
The note with it: protein: recombinant; tags: N-terminal GST; dsDNA, one strand shown. In outline: as §1

The next experiment deals with T11, ELF3 (Homo sapiens, UniProt P78545 1-371).
T11 sequence: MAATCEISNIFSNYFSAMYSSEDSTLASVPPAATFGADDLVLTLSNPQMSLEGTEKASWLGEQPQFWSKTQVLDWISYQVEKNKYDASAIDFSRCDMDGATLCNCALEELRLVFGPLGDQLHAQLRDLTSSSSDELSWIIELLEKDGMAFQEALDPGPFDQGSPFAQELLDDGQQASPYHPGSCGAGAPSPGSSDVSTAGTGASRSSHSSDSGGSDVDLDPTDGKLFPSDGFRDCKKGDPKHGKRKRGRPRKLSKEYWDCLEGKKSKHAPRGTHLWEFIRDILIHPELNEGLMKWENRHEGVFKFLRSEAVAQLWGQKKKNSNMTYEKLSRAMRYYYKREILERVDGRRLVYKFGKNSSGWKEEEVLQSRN
The note with it: protein: recombinant; tags: N-terminal GST; dsDNA, one strand shown. The method in brief: as §1

The next experiment concerns the target CRX (Homo sapiens, UniProt O43186 1-299). The note with it: protein: recombinant; tags: N-terminal GST; dsDNA, one strand shown. The method in brief: as §1
The target in a further experiment is ETV1 (Homo sapiens, UniProt P50549 1-477). The note with it: protein: recombinant; tags: N-terminal GST; dsDNA, one strand shown. In outline:
as §1

Sequence of CRX (O43186 whole entry): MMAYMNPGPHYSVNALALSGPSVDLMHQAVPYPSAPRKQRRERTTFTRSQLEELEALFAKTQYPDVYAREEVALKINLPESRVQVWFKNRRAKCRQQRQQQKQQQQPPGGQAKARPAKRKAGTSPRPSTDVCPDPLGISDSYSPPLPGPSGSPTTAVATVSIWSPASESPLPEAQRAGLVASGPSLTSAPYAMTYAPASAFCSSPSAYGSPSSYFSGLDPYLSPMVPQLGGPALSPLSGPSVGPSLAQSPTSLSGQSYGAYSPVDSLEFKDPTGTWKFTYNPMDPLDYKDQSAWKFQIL
Sequence of HSF1 (Q00613 whole entry): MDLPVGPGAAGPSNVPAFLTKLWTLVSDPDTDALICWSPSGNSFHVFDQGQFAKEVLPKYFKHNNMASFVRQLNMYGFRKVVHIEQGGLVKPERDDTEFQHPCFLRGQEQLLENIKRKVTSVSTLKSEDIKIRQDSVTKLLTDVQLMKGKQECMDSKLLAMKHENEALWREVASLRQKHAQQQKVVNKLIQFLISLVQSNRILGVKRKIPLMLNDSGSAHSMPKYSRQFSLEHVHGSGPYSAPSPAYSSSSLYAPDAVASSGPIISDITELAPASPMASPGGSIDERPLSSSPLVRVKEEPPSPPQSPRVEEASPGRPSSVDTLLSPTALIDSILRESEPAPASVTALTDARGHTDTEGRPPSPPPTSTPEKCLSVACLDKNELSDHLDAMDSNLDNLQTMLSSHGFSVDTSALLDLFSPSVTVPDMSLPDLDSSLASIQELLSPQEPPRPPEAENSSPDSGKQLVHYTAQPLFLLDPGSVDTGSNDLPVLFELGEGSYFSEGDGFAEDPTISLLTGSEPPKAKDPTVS
Sequence of ETV5 (P41161 whole entry): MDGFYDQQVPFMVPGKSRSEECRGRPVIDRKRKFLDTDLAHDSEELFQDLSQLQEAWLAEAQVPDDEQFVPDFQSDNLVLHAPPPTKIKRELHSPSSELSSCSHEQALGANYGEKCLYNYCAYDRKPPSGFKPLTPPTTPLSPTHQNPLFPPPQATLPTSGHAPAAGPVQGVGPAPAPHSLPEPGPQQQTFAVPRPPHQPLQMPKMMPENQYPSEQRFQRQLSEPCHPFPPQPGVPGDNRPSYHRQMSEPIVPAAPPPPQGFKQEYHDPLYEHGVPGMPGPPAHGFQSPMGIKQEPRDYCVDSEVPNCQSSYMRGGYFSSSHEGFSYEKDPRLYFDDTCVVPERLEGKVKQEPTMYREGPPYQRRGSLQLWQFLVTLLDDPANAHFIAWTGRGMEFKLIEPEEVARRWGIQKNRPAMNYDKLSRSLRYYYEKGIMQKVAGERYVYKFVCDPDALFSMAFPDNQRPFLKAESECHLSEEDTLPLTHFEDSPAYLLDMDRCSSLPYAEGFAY
Sequence of ELF4 (Q99607 whole entry): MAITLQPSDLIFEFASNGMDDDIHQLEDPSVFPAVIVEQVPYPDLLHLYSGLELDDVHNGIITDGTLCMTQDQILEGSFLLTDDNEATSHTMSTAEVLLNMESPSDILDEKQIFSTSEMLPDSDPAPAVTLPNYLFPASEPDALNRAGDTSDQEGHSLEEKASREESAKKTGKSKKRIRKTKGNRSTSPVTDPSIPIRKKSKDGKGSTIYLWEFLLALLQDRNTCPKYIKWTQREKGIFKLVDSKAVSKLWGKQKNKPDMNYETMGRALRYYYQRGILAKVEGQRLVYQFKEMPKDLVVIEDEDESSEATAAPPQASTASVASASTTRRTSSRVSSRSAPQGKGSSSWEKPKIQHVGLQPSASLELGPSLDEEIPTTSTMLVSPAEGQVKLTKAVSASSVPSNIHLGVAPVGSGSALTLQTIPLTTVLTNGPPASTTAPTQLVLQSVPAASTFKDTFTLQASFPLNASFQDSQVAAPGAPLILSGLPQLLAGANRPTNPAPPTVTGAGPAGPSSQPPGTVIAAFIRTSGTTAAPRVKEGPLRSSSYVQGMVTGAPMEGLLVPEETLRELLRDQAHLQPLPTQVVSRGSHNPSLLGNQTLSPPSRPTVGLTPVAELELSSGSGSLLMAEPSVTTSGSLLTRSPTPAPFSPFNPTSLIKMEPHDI
Sequence of ETV1 (P50549 whole entry): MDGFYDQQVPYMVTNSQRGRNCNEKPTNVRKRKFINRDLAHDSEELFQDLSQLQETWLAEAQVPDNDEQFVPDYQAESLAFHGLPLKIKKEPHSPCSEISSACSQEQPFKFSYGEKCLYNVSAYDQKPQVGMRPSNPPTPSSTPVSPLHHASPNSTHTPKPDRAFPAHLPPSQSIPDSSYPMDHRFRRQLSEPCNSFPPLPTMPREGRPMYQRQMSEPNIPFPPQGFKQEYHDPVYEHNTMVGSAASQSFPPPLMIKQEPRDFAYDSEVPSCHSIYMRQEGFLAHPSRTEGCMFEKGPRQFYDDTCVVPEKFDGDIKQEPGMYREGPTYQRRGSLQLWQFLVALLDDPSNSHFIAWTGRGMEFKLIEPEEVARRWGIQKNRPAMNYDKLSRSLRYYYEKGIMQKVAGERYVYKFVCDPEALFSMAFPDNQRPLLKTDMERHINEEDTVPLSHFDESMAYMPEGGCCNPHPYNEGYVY
Sequence of SPIB (Q01892 whole entry): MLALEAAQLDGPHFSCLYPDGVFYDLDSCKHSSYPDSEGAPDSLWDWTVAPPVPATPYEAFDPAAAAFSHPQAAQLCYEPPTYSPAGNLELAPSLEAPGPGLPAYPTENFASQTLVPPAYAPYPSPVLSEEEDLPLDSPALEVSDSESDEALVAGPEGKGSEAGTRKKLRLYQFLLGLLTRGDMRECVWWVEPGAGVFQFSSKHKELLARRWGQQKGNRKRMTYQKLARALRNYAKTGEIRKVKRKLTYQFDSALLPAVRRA
Sequence of ELF1 (P32519 whole entry): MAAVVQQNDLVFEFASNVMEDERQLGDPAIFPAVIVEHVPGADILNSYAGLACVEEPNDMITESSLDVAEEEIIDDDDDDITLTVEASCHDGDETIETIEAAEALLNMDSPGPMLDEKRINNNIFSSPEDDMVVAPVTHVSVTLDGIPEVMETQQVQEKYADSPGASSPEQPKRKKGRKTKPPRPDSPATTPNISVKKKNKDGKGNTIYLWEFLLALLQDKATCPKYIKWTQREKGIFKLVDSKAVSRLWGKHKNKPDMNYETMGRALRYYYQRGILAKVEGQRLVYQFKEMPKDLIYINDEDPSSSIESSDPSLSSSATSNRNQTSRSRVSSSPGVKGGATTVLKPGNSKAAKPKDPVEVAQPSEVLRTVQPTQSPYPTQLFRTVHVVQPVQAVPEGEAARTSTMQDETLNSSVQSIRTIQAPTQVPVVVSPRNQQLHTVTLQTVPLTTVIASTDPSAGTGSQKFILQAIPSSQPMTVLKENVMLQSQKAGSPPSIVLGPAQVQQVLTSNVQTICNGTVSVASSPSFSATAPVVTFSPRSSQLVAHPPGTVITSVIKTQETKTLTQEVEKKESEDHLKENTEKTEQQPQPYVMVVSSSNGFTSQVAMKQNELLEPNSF

For CTAAAG, the binding signal was 1.39 fold enrichment (6-mer frequency, TF over GST control) with FLI1; 1.35 fold enrichment (6-mer frequency, TF over GST control) with ELK1; 1.45 fold enrichment (6-mer frequency, TF over GST control) with GABPA; 1.36 fold enrichment (6-mer frequency, TF over GST control) with ERG; 1.39 fold enrichment (6-mer frequency, TF over GST control) in the experiment with ELF1; 1.35 fold enrichment (6-mer frequency, TF over GST control) in the experiment with EHF. Besides, the binding signal with SPI1 was 1.3 fold enrichment (6-mer frequency, TF over GST control); with SPIB it was 1.31 fold enrichment (6-mer frequency, TF over GST control); with ELK3, 1.49 fold enrichment (6-mer frequency, TF over GST control); in the experiment with FEV it was 1.29 fold enrichment (6-mer frequency, TF over GST control); with ETV5 it was 1.29 fold enrichment (6-mer frequency, TF over GST control); with HSF1, 1.48 fold enrichment (6-mer frequency, TF over GST control). Further, the binding signal is 1.36 fold enrichment (6-mer frequency, TF over GST control) in the experiment with SPIC; 1.34 fold enrichment (6-mer frequency, TF over GST control) with ELF4; 1.44 fold enrichment (6-mer frequency, TF over GST control) with ELK4; 1.29 fold enrichment (6-mer frequency, TF over GST control) with ETV2; 1.44 fold enrichment (6-mer frequency, TF over GST control) in the experiment with ELF3; 1.85 fold enrichment (6-mer frequency, TF over GST control) in the experiment with CRX. For the same sequence, the binding signal in the experiment with ETV1 was 1.45 fold enrichment (6-mer frequency, TF over GST control).
